Data reported in PubChem BioAssay (NCATS).
Inconclusive results are not listed. Active and inactive are the calls of the source. Calls come from the whole dose curve; as a rule, active = well fitted curve in the direction sought with a large enough effect; inconclusive = small, poorly fitted or top-dose-only effect, or another doubt; inactive = no such curve, though single readings can be large; an effect the other way counts as inactive or inconclusive.

Key:
HEK293 = assay: Cytotoxic Profiling of Annotated Libraries Using Quantitative High-Throughput Screening (AID 1296008); conditions: Five cell lines viability, CellTiter-Glo ATP luminescence, 48-72 h; max response: stronger effect = lower value; note: nearly all actives have a fitted effect of over 60% in size
Outline: (§1)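 Cytotoxicity was measured as CellTiter-Glo ATP luminescence, read after 10 min at room temperature. Compound treatment of the cells lasted 48 or 72 hr at 37 degrees Celsius in a qHTS format.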

KB-3-1 = assay: as above; conditions: Five cell lines viability, CellTiter-Glo ATP luminescence, 48-72 h; max response: stronger effect = lower value
Outline: as §1

NIH3T3 = assay: as above; conditions: Five cell lines viability, CellTiter-Glo ATP luminescence, 48-72 h; max response: stronger effect = lower value
Outline: as §1

C33A = assay: Primary qHTS to identify gynecologic anti-cancer compounds using libraries of approved drugs and bioactive compounds (AID 1345084); conditions: Gynecologic cancer cell panel viability, ATPlite luminescence, 48 h; series mostly up to 57.5 µM; note: nearly all actives have a fitted effect of over 55% in size
Outline: (§2)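 Cell viability after 48 h drug treatment, ATPlite luminescence readout; five doses.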

CASKI = assay: as above; conditions: Gynecologic cancer cell panel viability, ATPlite luminescence, 48 h; series mostly up to 57.5 µM
Outline: as §2

Es-2 = assay: as above; conditions: Gynecologic cancer cell panel viability, ATPlite luminescence, 48 h; series mostly up to 57.5 µM
Outline: as §2

HeLa = assay: as above; conditions: Gynecologic cancer cell panel viability, ATPlite luminescence, 48 h; series mostly up to 57.5 µM
Outline: as §2

Hek293T = assay: as above; conditions: Gynecologic cancer cell panel viability, ATPlite luminescence, 48 h, control line for the selectivity index; series mostly up to 57.5 µM
Outline: as §2

JEG-3 = assay: as above; conditions: Gynecologic cancer cell panel viability, ATPlite luminescence, 48 h; series mostly up to 57.5 µM
Outline: as §2

CAOV3 = assay: as above; conditions: Gynecologic cancer cell panel viability, ATPlite luminescence, 48 h; series mostly up to 57.5 µM
Outline: as §2
% is set by controls: 0 for no effect and ±100 for the full control effect; potency is the fitted concentration of half-maximal effect.

CNC(=S)NS(=O)(=O)c1cc(CCNC(=O)c2cc(Cl)ccc2OC)ccc1OC
inactive: max response (HEK293) 0.225% | max response (KB-3-1) -4.17% | max response (NIH3T3) -5.29% | Potency (C33A) | Potency (CASKI) | Potency (Es-2) | Potency (HeLa) | Potency (Hek293T) | Potency (JEG-3)

CC(=O)c1ccc(O[C@@H]2O[C@H](CO)[C@@H](O)[C@H](O)[C@H]2O)cc1
inactive: max response (HEK293) -8.37% | max response (KB-3-1) 2.85% | max response (NIH3T3) -22.7% | Potency (C33A) | Potency (CASKI) | Potency (Es-2) | Potency (HeLa) | Potency (Hek293T) | Potency (JEG-3)

Cc1ncc(CCCN(C)C)cc1Nc1ncc2c(n1)-c1ccc(C(F)(F)F)cc1NC(=S)C2
inactive: max response (HEK293) -92.5% | Potency (C33A) | Potency (CAOV3) | Potency (CASKI) | Potency (JEG-3)
active: Potency (KB-3-1) 0.0046 µM | Potency (NIH3T3) 3.66 µM

C[C@H](NC(c1cccc(C[P+](=O)O)c1)[C@H](C)O)c1ccc(Cl)c(Cl)c1 (stereo partly drawn)
inactive: max response (HEK293) -17.8% | outcome (KB-3-1) | max response (NIH3T3) 3.54% | Potency (C33A) | Potency (CASKI) | Potency (Es-2) | Potency (HeLa) | Potency (Hek293T) | Potency (JEG-3)

N=c1nc2n(cc1F)C1OC(CO)C(O)C1O2 (stereo not drawn)
active: Potency (HEK293) 5.17 µM | Potency (NIH3T3) 2.06 µM
inactive: max response (KB-3-1) -7.19% | Potency (C33A) | Potency (CASKI) | Potency (HeLa) | Potency (Hek293T) | Potency (JEG-3)

COc1cc(Br)c(Nc2nc(-c3c(C)nc4ncccn34)cs2)c(Br)c1
inactive: Potency (C33A) | Potency (CASKI)
active: Potency (HEK293) 5.8 µM | Potency (KB-3-1) 2.31 µM | Potency (NIH3T3) 1.46 µM | Potency (Es-2) 8.91 µM

O=C(O)/C=C/c1ccc(-c2ccc(O)c(C34CC5CC(CC(C5)C3)C4)c2)cc1
active: Potency (HEK293) 0.731 µM | Potency (KB-3-1) 2.06 µM | Potency (NIH3T3) 0.92 µM | Potency (C33A) 1.58 µM | Potency (CASKI) 1.78 µM | Potency (Es-2) 0.631 µM | Potency (HeLa) 8.91 µM | Potency (Hek293T) 2 µM | Potency (JEG-3) 2.82 µM

CC1(C)[C@@H](O)CC[C@]2(C)[C@H]3CC=C4[C@@H]5C[C@](C)(C(=O)O)CC[C@]5(C)CC[C@@]4(C)[C@]3(C)CC[C@@H]12
inactive: max response (HEK293) 2.45% | max response (KB-3-1) 8.76% | max response (NIH3T3) 0.034% | Potency (C33A) | Potency (CASKI) | Potency (Es-2) | Potency (HeLa) | Potency (Hek293T) | Potency (JEG-3)

O=C(c1ccc(/C=C/c2n[nH]c3ccccc23)cc1)N1CCNCC1
active: Potency (HEK293) 20.6 µM | Potency (KB-3-1) 5.8 µM | Potency (NIH3T3) 4.61 µM | Potency (HeLa) 2.24 µM
inactive: Potency (C33A) | Potency (CAOV3) | Potency (Hek293T)

COc1c2ccoc2cc2oc(CO[C@@H]3O[C@H](CO)[C@@H](O)[C@H](O)[C@H]3O)cc(=O)c12
inactive: max response (HEK293) 1.44% | max response (KB-3-1) -1.43% | max response (NIH3T3) -8.92% | Potency (C33A) | Potency (CASKI) | Potency (Es-2) | Potency (HeLa) | Potency (Hek293T) | Potency (JEG-3)

CC(C)Oc1ccc(C(=O)NC(CNC(=O)CN(C)C)Cc2ccc(-c3cn4cccc(C(C)O)c4n3)cc2)cc1Cl (stereo not drawn)
inactive: max response (NIH3T3) -19.5% | Potency (C33A) | Potency (CAOV3) | Potency (JEG-3)
active: Potency (HEK293) 0.206 µM | Potency (KB-3-1) 0.146 µM | Potency (HeLa) 0.251 µM

C[C@H](Oc1ccc(S(C)(=O)=O)cc1C(=O)N1CCN(c2ncc(C(F)(F)F)cc2F)CC1)C(F)(F)F
inactive: max response (HEK293) -24.7% | max response (KB-3-1) 4.57% | max response (NIH3T3) -19.7% | Potency (C33A) | Potency (CASKI) | Potency (Es-2) | Potency (HeLa) | Potency (Hek293T) | Potency (JEG-3)

NCc1ccc(Nc2ncc(F)c(Nc3ccccc3)n2)cc1
inactive: Potency (C33A) | Potency (CASKI) | Potency (Hek293T) | Potency (JEG-3)
active: Potency (HEK293) 20.6 µM | Potency (KB-3-1) 8.2 µM | Potency (NIH3T3) 14.6 µM | Potency (HeLa) 15.8 µM

COc1cc2c(cc1OC)N1C(=O)C[C@]34C=CCN5CC[C@@H]2[C@@H](CC3)[C@]514
inactive: max response (HEK293) -26.4% | max response (KB-3-1) 7.8% | max response (NIH3T3) -2.04% | Potency (C33A) | Potency (CAOV3) | Potency (Es-2) | Potency (HeLa) | Potency (Hek293T) | Potency (JEG-3)

CCCCc1nc2cc(/C=C/C(=O)NO)ccc2n1CCN(CC)CC
active: Potency (HEK293) 1.84 µM | Potency (KB-3-1) 1.46 µM | Potency (NIH3T3) 5.17 µM | Potency (C33A) 5.01 µM | Potency (CAOV3) 8.91 µM | Potency (CASKI) 5.62 µM | Potency (Es-2) 3.16 µM | Potency (HeLa) 2.51 µM | Potency (Hek293T) 3.16 µM | Potency (JEG-3) 3.16 µM

CC/C=C\C/C=C\C/C=C\CCCCCCCC(=O)OCC(O)COC1OC(CO)C(O)C(O)C1O (stereo not drawn)
inactive: max response (HEK293) -1.09% | outcome (KB-3-1) | max response (NIH3T3) -3.16% | Potency (C33A) | Potency (CASKI) | Potency (Es-2) | Potency (HeLa) | Potency (Hek293T) | Potency (JEG-3)

Cn1c(=O)cc(N2CCCC(N)C2)n(Cc2cc(F)ccc2C#N)c1=O (stereo not drawn)
inactive: max response (HEK293) -7.1% | max response (KB-3-1) -0.0728% | max response (NIH3T3) -2.76% | Potency (C33A) | Potency (CASKI) | Potency (Es-2) | Potency (HeLa) | Potency (Hek293T) | Potency (JEG-3)

CCCC1(c2ccccc2)NC(=O)N(CC(=O)N(C)Cc2c(F)cccc2Cl)C1=O (stereo not drawn)
inactive: max response (HEK293) -6.56% | max response (KB-3-1) -1.57% | max response (NIH3T3) -2.22% | Potency (C33A) | Potency (CAOV3) | Potency (CASKI) | Potency (Es-2) | Potency (HeLa) | Potency (Hek293T) | Potency (JEG-3)
